The values below come from PubChem BioAssay (EPA / NIEHS).

Molecules are shown by their SMILES. Activity calls are given as the source filed them. The calls were made as follows: active = hit-call score of the fitted dose curve at least 0.9, where 1 is the maximum; inactive = score below 0.9.

As a reminder, the AC50 is the midpoint of the concentration-response curve, whichever way the signal moves.

Read-out in the test: TIMP metallopeptidase inhibitor 2 (TIMP2), TIMP2 (gene 7077)
Kind of test: BSK_KF3CT_TIMP2: BioMAP Diversity Plus: KF3CT Assay for TIMP metallopeptidase inhibitor 2 (TIMP2) Biomarker Activity (AID 2283071). As to conditions: primary human keratinocytes with fibroblasts; actives raise or lower the signal. As for the experimental part: BSK_KF3CT is a cell-based, multiplexed-readout assay that uses keratinocytes and foreskin fibroblasts, a human skin primary cell co-culture, with measurements taken at 24 hours after chemical dosing in a 96-well plate.BSK_KF3CT_TIMP2 is an assay component measured in the BSK_KF3CT assay. It measures TIMP-2 antibody related to regulation of gene expression using ELISA technology.Data from the assay component BSK_KF3CT_TIMP2 was analyzed into 1 assay endpoint. This assay endpoint, BSK_KF3CT_TIMP2, was analyzed with bidirectional fitting relative to DMSO as the negative control and baseline of activity. Using a type of binding reporter, gain or loss-of-signal activity can be used to understand changes in the signaling as they relate to the gene TIMP2. Furthermore, this assay endpoint can be referred to as a primary readout, because this assay has produced multiple assay endpoints where this one serves a signaling function. To generalize the intended target to other relatable targets, this assay endpoint is annotated to the protease inhibitor intended target family, where the subfamily is metalloproteinase inhibitor.
The levels of cell surface (or secreted, indicated by the prefix "s") biomarker endpoints were measured by ELISA. Overt cytotoxicity to cells in confluent adherent cultures (all systems other than the BT system) was assessed by measuring total protein levels using sulforhodamine B (SRB) staining in parallel cultures at the time of biomarker measurements, indicated as SRB endpoints. For proliferation assays for adherent cell types, individual cell types are cultured at sub-confluence and relative cell numbers quantified by SRB staining at time points optimized for each system (48 h: 3C and CASM3C systems; 72 h: BT and HDF3CGF systems; 96 h: SAg system). SRB was performed by staining cells with 0.1% SRB after fixation with 10% TCA and reading wells at 560 nm.Viability and proliferation of PBMC (T cells) was quantified by Alamar Blue reduction for the SAg and BT systems. For PBMC viability (referred to as PBMC Cytotoxicity within the assay endpoint names), cells were plated (75,000/well in a 96-well plate) and then chemical samples added for 1 h before addition of activators, SEB and TSST-1 (20 ng/mL final concentration each). Cells were incubated for 90 h. Then, Alamar Blue (20 uL/well) (Invitrogen, Cat DAL1100) was added for 6 h, and the plates were read with a fluorescence microplate reader at 546/580 nm (excitation/emission). For PBMC proliferation, cells were plated and activated as above but incubated for only 16 h prior to addition of Alamar Blue. Plates were read after 6 h.
For `O=C1NC(=O)C(c2ccccc2)(c2ccccc2)N1`, the outcome was inactive.

On to `CCc1cc(C2=C(C(=O)O)N(c3ccccc3C(F)(F)F)S(=O)(=O)c3ccccc32)cc2c1OCO2`, for which the outcome was inactive.

Take `O=NO`: the result was inactive.

As to `CCCC(=O)O`, the result was inactive.

Regarding `CC(=O)CC(c1ccccc1)c1c(O)c2ccccc2oc1=O` (stereo not given), the result was inactive.

As to `CC(=O)OC1CC(C)OC(C)O1` (stereo not given), the result was inactive.

`CC(C)(C)c1ccccc1`: the outcome was inactive.

In the case of `O=C1O[C@H]([C@H](O)CO)C(O)=C1O`, the result was inactive.

As for `CC(N)=O`, the result was inactive.

For `CC(=O)S[C@H](C(=O)N[C@H]1Cc2ccccc2[C@H]2CCC[C@@H](C(=O)O)N2C1=O)C(C)C`, the result was inactive.

In the case of `CCOCCOCCO`, the outcome was inactive.

As for `O=C1CCCCC1`, the outcome was inactive.

In the case of `CCN(CC)CCOc1ccc(C(=C(Cl)c2ccccc2)c2ccccc2)cc1`, the concentration at half-maximal activity (AC50) was 12.6 µM (active).

For the compound `CC(C)(O)c1ccc(CNC(=O)c2cccnc2Oc2ccc(F)cc2)cc1`, the result was inactive.

Take `Cc1ccc(C(C)(C)C)c(O)c1`: the result was inactive.

`CC(C)c1cccc(C(C)C)c1NC(=O)NS(=O)(=O)c1cc(C(C)(C)O)co1`: the outcome was inactive.

In the case of `O=C(O)CC(O)(CC(=O)O)C(=O)O`, the result was inactive.

On to `CCCCCCCCCC[N+](C)(C)[O-]`, for which the AC50 was 0.0209 µM (active).

For `COc1ccc(OC(F)(F)F)cc1CN[C@H]1CCCN[C@H]1c1ccccc1`, the outcome was inactive.

Turning to `CCCCCCCCCCCCCCOS(=O)(=O)O`, the half-maximal activity concentration (AC50) is 7.76 µM (active).

Take `CCCCCCC(C=O)=Cc1ccccc1`: the result was inactive.

Turning to `CC(C)c1cccc(C(C)C)c1`, the outcome was inactive.

Take `CO[C@@H]1COCC[C@@H]1N[C@@H]1CC[C@@](C(=O)N2CCc3ncc(C(F)(F)F)cc3C2)(C(C)C)C1`: the outcome was inactive.

As for `C/C=C/c1ccc(OC)cc1`, the outcome was inactive.

With `COC(=O)CCC(=O)OC`, the result was inactive.

On to `CC(=O)O[C@]1(C(C)=O)CC[C@H]2[C@@H]3C=C(Cl)C4=CC(=O)[C@@H]5C[C@@H]5[C@]4(C)[C@H]3CC[C@@]21C`, for which the result was inactive.

`NC=O`: the outcome was inactive.

On to `CS(=O)(=O)c1ccc([C@@H](C[C@H]2CCC(=O)C2)C(=O)Nc2cnccn2)cc1Cl`, for which the result was inactive.

In the case of `CC1(C)C(=O)NC(=O)N1CO`, the outcome was inactive.

Regarding `CCCCc1nc2cccnc2n1Cc1ccc(-c2ccccc2-c2nnn[nH]2)cc1`, the outcome was inactive.

Consider `NC(=Nc1ccccc1)Nc1ccccc1`, for which the outcome was inactive.

On to `CCC(C)N(C)C(=O)c1cc2ccccc2c(-c2ccccc2Cl)n1` (stereo not given), for which the outcome was inactive.

As to `C=CCc1ccc(OC)c(OC)c1`, the outcome was inactive.

As for `O=Cc1ccccc1C=O`, the outcome was inactive.

Consider `CCc1nc(N)nc(N)c1-c1ccc(Cl)cc1`, for which the result was inactive.

For `C/C=C/C=C/C(=O)O`, the outcome was inactive.

Consider `CC(COCC(C)OC(=O)c1ccccc1)OC(=O)c1ccccc1` (stereo not given), for which the outcome was inactive.

Consider `Cn1cnc2c1c(=O)[nH]c(=O)n2C`, for which the result was inactive.

Consider `Cc1ccc(-c2cc(C(F)(F)F)nn2-c2ccc(S(N)(=O)=O)cc2)cc1`, for which the result was inactive.

Take `CCCCOC(=O)CCCCC(=O)OCCCC`: the outcome was inactive.
